Screening results as filed in PubChem BioAssay.
TDP1 cell noCPT: qHTS for Inhibitors of human tyrosyl-DNA phosphodiesterase 1 (TDP1): qHTS in cells in absence of CPT | DT40 Tdp1-/- hTDP1 cells, no CPT, ATP luminescence, 48 h | Potency, µM (top dose mostly 46.2 µM), hits mostly inhibitors | 15% of 420,000 active; also: nearly all actives have a fitted effect of over 55% in size
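Chicken DT40 Tdp1-/- cells complemented with human TDP1, screened without camptothecin (DMSO vehicle only), 400 cells/well. Compounds pin-transferred, cells incubated at 37 °C for at least 48 hr. Growth read as ATP-dependent luminescence (CellTiter-Glo, 30 min at RT).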
DT40 TDP1 CPT: growth inhibition of DT40 Tdp1-/-;hTDP1 cells with camptothecin (screen for TDP1 inhibitors). chicken DT40 Tdp1-/-;hTDP1 cells + 20 nM CPT, ATP luminescence, 48 h. Potency, µM (titrated, usually from 46.2 µM), usual class: inhibitors. 12% of 420,000 active; also: nearly all actives have a fitted effect of over 55% in size
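Chicken DT40 Tdp1-/- cells stably complemented with human TDP1 were seeded at 400 cells/well in medium containing 20 nM camptothecin, exposed to pin-transferred compounds, and grown at 37 °C for at least 48 hr. Viability was read as ATP luminescence.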
Gal4-VP16 FLuc: counter-screen for ROR gamma inhibitors: Gal4-VP16 reporter; Drosophila S2 Gal4-VP16 UAS-luciferase, luminescence, 20 h; Potency, µM (highest dose often 53.6 µM), actives largely listed as inhibitors; 3.5% of 310,000 active; AID 2546;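 also: Gal4-VP16 expression switched on by copper sulfate through the metallothionein promoter; nearly all actives have a fitted effect of over 50% in size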
LDHA block: blocks human lactate dehydrogenase A. purified LDHA, NADH/diaphorase-resazurin fluorescence; hits give low values. activity change, % (values are at about 110 or 230 µM). 0.15% of 480,000 active. AID 1347041; in the data active = activity change below about -30%; inconclusive = mostly about -25% to -30%
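Human LDH5 (2 nM) was incubated with 0.06 mM NADH and 0.2 mM pyruvate for 5 min at room temperature in Tris pH 7.4. Remaining NADH was coupled through diaphorase/resazurin, and resorufin fluorescence was read at 0 and 20 min.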
IL1B secr inh: inflammasome signaling inhibition, IL-1 beta readout; THP-1 LPS/ATP IL-1B secretion, AlphaLISA, 16 h; hits give low values; activity change, % at 57.5 µM; 4.7% of 360,000 active; AID 743279; in the data active = activity change below about -50%; inconclusive = mostly about -30% to -49%
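Secreted IL-1B measured by AlphaLISA bead assay after 16 h compound exposure of THP-1 cells; compounds (final up to 57.5 uM) added 1 h before LPS (250 ng/mL) and ATP (1.25 mM) stimulation; lower signal means less secretion.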
RORg inh: blocks mouse ROR gamma transcriptional activity | Drosophila S2 Gal4-RORgamma UAS-luciferase reporter, 20 h | 5.4% of 310,000 active | Potency, µM (top dose mostly 53.6 µM), hits mostly inhibitors | P51450 | AID 2551; also: nearly all actives have a fitted effect of over 60% in size
Target sequence (P51450 whole entry, looked up, the tested form may be a part): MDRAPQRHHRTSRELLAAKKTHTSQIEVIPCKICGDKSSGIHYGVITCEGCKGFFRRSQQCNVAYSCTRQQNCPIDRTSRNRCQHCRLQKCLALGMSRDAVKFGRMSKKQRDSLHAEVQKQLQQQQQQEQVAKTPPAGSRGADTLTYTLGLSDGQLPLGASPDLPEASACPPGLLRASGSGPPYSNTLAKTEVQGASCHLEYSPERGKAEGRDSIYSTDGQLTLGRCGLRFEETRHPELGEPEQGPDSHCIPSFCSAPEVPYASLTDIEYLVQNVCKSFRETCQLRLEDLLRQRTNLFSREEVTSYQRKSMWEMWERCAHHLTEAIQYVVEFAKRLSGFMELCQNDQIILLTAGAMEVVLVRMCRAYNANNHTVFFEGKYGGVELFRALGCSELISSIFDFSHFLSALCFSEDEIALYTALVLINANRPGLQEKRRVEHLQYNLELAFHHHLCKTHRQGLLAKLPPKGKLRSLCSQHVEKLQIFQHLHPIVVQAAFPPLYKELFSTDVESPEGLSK
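Schneider cells (Drosophila), stable Gal4 DBD–ROR gamma + UAS-luc; 1 hr cmpd preincubation; Cu2+ induction 700 uM final; 20 hr ambient; luminescence.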
Each line names hits and unclear results; the compound was inactive in the other large screens. A selection: hits, their analogues and other compounds. The true share with any hit is near 18%. Unless noted, calls follow the shape of the dose curve; as a rule, active = well fitted curve in the direction sought with a large enough effect; inconclusive = small, poorly fitted or top-dose-only effect, or another doubt; inactive = no such curve, though single readings can be large; an effect the other way counts as inactive or inconclusive.

CCc1nnc(NC(=S)Nc2ccccc2)s1	DT40 TDP1 CPT 5.8µM, Gal4-VP16 FLuc 0.89µM, RORg inh 0.28µM
CN1/C(=C\C(=O)c2cccs2)Sc2ccccc21	TDP1 cell noCPT 10.3µM, DT40 TDP1 CPT inconclusive, RORg inh inconclusive
COC(=O)c1cnc(Nc2nc(C(N)Cc3ccccc3)cs2)nc1C(F)(F)F (stereo unspecified)	TDP1 cell noCPT 21µM, DT40 TDP1 CPT 23µM, IL1B secr inh inconclusive (no result: Gal4-VP16 FLuc, RORg inh)
CCCCC[C@@H](C)N1C[C@H](COCc2ccccc2)Oc2cc(N3CCC[C@@H]3CO)ccc2S1(=O)=O	TDP1 cell noCPT 18µM, DT40 TDP1 CPT inconclusive (no result: Gal4-VP16 FLuc, RORg inh)
Cc1ccc(NCCN(C)C)c2c(=O)c3cc(O)ccc3sc12	TDP1 cell noCPT 0.18µM, DT40 TDP1 CPT 0.15µM, IL1B secr inh -102 (no result: Gal4-VP16 FLuc, RORg inh)
O=C(NCc1ccccn1)C1(c2cccc(C(F)(F)F)c2)CCOCC1	none (no result: TDP1 cell noCPT, DT40 TDP1 CPT, Gal4-VP16 FLuc, IL1B secr inh, RORg inh)
CCOc1ccc2nc(NC(=O)C3CCCN(S(=O)(=O)c4cccs4)C3)sc2c1 (stereo unspecified)	TDP1 cell noCPT inconclusive, DT40 TDP1 CPT inconclusive, IL1B secr inh -58, RORg inh inconclusive
O=C1C=CN(C2OC(CO)C(O)C2O)C(=O)C1 (stereo unspecified)	TDP1 cell noCPT 3.66µM, DT40 TDP1 CPT 8.2µM (no result: Gal4-VP16 FLuc, RORg inh)
CN(C)S(=O)(=O)c1cccc(NC(=O)COc2cccc3ccccc23)c1	none (no result: Gal4-VP16 FLuc, RORg inh)
O=C(CCC(=O)N1CCN(c2ccc(Cl)c(Cl)c2)CC1)c1ccccc1	TDP1 cell noCPT 18.4µM, DT40 TDP1 CPT 20.6µM
O=C(COc1ccccc1C(=O)Nc1ccccc1)Nc1cccc([N+](=O)[O-])c1	TDP1 cell noCPT inconclusive, DT40 TDP1 CPT 12.6µM (no result: Gal4-VP16 FLuc, IL1B secr inh, RORg inh)
Cc1c(NS(=O)(=O)c2ccc(NC(=O)CCC(=O)O)cc2)c(=O)n(-c2ccccc2)n1C	IL1B secr inh -71.1
Cc1cc(C)cc(C(=O)NC2CCCc3ccccc32)c1 (stereo unspecified)	none (no result: TDP1 cell noCPT, DT40 TDP1 CPT, Gal4-VP16 FLuc, IL1B secr inh, RORg inh)
O=C(O)CCC(=O)N1CCC(O)CC1	none (no result: TDP1 cell noCPT, DT40 TDP1 CPT, Gal4-VP16 FLuc, IL1B secr inh, RORg inh)
CCOc1cc(C2C3=C(CC(C)(C)CC3=O)OC3=C2C(=O)CC(C)(C)C3)ccc1OC(=O)CC	none (no result: TDP1 cell noCPT, DT40 TDP1 CPT, Gal4-VP16 FLuc, IL1B secr inh, RORg inh)
O=[N+]([O-])c1cccc(S(=O)(=O)Nc2ccc(Cc3ccncc3)cc2)c1	TDP1 cell noCPT inconclusive, DT40 TDP1 CPT inconclusive, Gal4-VP16 FLuc inconclusive, RORg inh inconclusive
O=C(Nc1ccccc1)c1sc(N2CCOCC2)nc1-c1ccccc1	TDP1 cell noCPT inconclusive, RORg inh inconclusive
Cc1nn2c(NCCCN(C)C)c3c(nc2c1-c1ccccc1)CCC3	TDP1 cell noCPT 29µM, DT40 TDP1 CPT inconclusive, RORg inh 11µM
COCCCNC(=O)CSc1c2c(nc3ccc(Cl)cc13)CCCC2	TDP1 cell noCPT inconclusive, DT40 TDP1 CPT inconclusive, IL1B secr inh -155.5, RORg inh inconclusive
O=C(Nc1ccc(Cl)cc1)c1nc2ccccc2nc1N1CCOCC1	none (no result: TDP1 cell noCPT, DT40 TDP1 CPT, Gal4-VP16 FLuc, IL1B secr inh, RORg inh)
Cc1occc1-c1nnc(SCC(=O)N2CCOCC2)n1Cc1ccco1	none
Cc1ccc(OCCOCCNC(C)C)c(Br)c1	IL1B secr inh -58.2
COc1cc(OC)cc(C(=O)Nc2ccc3nc4n(c(=O)c3c2)CCCC4)c1	TDP1 cell noCPT inconclusive
O=C(CSC1CCCCC1)c1ccccc1Br	none (no result: TDP1 cell noCPT, DT40 TDP1 CPT, Gal4-VP16 FLuc, IL1B secr inh, RORg inh)
COCCC(=O)N1CCC(Oc2ccc(C(=O)N3CCCCCCC3)cc2)CC1	TDP1 cell noCPT inconclusive, DT40 TDP1 CPT inconclusive
N#Cc1ccccc1Sc1ccccc1C(=O)NCC(c1ccco1)N1CCCCC1 (stereo unspecified)	TDP1 cell noCPT inconclusive, DT40 TDP1 CPT inconclusive (no result: Gal4-VP16 FLuc, RORg inh)
O=C(C[C@@H]1C/C=C/CC[C@H](Cc2ccc(F)cc2)C(=O)OC[C@@H](Cc2ccccc2)NC1=O)N[C@H](CO)Cc1ccccc1	TDP1 cell noCPT inconclusive, DT40 TDP1 CPT inconclusive (no result: Gal4-VP16 FLuc, RORg inh)
CC(C)(C)[C@H]1COC(=O)[C@@H](Cc2ccc(F)cc2)C/C=C\C[C@@H](CC(=O)N[C@H](CO)Cc2ccccc2)C(=O)N1	TDP1 cell noCPT inconclusive, DT40 TDP1 CPT inconclusive (no result: Gal4-VP16 FLuc, RORg inh)
COc1cccc(NC(=S)N(CCc2ccc(OC)c(OC)c2)Cc2ccccn2)c1	RORg inh inconclusive
CCC(C(=O)Nc1sccc1C#N)c1ccccc1 (stereo unspecified)	none (no result: TDP1 cell noCPT, DT40 TDP1 CPT, Gal4-VP16 FLuc, IL1B secr inh, RORg inh)
Cc1onc(-c2ccccc2)c1C(=O)N/N=C/C(Br)=C/c1ccccc1	TDP1 cell noCPT 9.2µM, DT40 TDP1 CPT 6.5µM, Gal4-VP16 FLuc inconclusive, IL1B secr inh inconclusive
